The list is not random: actives were taken first. Their share in the collection is about 2.3%.
DENV2 CPE rescue: protects cells from dengue virus 2 cytopathic effect. CPE inhibition, % at 9.99 µM. DENV2-infected cells, cytopathic effect rescue, plate reader. AID 651640. 350,000 compounds, 1.7% hits; in the data active = CPE inhibition above about 20%, passing the limit was not always enough; tested in BHK-21 cells;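 note: 0% = median of neutral control wells and 100% = median of positive control wells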
SIRT5 inh: blocks human SIRT5 desuccinylation of peptide. Q9NXA8. Purified SirT5, succinyl-peptide AMC, trypsin-coupled fluorescence. inhibition, % at 15 µM. 330,000 compounds, 1.1% hits; in the data active = inhibition above about 15%
Target sequence (Q9NXA8 whole entry, looked up): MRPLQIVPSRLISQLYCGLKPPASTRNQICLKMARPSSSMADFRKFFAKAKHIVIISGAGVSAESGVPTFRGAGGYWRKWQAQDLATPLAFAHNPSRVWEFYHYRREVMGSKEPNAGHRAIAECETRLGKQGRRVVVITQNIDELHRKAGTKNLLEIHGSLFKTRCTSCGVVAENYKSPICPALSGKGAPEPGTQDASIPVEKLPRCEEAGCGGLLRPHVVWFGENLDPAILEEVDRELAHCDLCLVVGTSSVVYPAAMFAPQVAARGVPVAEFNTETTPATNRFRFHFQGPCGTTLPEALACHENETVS
Rtt109 Vps75: blocks Candida albicans Rtt109/Vps75 acetyltransferase activity. Q5AAJ8. purified Rtt109/Vps75, ThioGlo CoA-SH fluorescence, 4 h. inhibition, % at 34.9 µM. 330,000 compounds, 0.16% hits;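 active = inhibition of at least 50% in every replicate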
PDI turbidity: PDI (human) enzyme inhibition. P07237. PDI insulin aggregation turbidity, A650, 90 min. inhibition, % at 10 µM. 350,000 compounds, 0.052% hits. AID 588391;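 active = mean inhibition across replicates of 30% or more, whatever share of single replicates reach that level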
ERp5 block: ERp5 (human) disulfide isomerase inhibition | 350,000 compounds, 0.05% hits | inhibition, % at 9.99 µM | ERp5 insulin aggregation, absorbance 650 nm, 90 min | Q15084;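 active = mean replicate inhibition above about 25%, with every replicate also reaching it, limit read from the data, passing the limit was not always enough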
Starred values were filed as active, the others as inactive.

What do the screens show for `C[C@@H]1CCCCO[C@@H](CN(C)Cc2ccccc2)[C@H](C)CN([C@H](C)CO)C(=O)c2cc(NC(=O)NC3CCCCC3)ccc2O1`?
DENV2 CPE rescue: -4; SIRT5 inh: 0; ERp5 block: 6

What do the screens show for `COc1ccc(CN(C)C[C@@H]2OCCCC[C@H](C)Oc3ccc(NC(=O)Nc4ccc(F)cc4)cc3C(=O)N([C@@H](C)CO)C[C@H]2C)cc1`?
DENV2 CPE rescue: -3; SIRT5 inh: -3; ERp5 block: 11

Results for COc1ccccc1NC(=S)NCc1cccnc1 ?
DENV2 CPE rescue: -3; SIRT5 inh: 1; Rtt109 Vps75: -8; PDI turbidity: -2; ERp5 block: 2

Results for CN1C(=O)c2cc(NC(=O)C3CC3)ccc2OC[C@@H]2O[C@H](CC(=O)NC3CCC3)CC[C@H]21 ?
DENV2 CPE rescue: -8; SIRT5 inh: 2; ERp5 block: 0

What do the screens show for `OC[C@@H]1[C@@H](c2ccccc2)C2(CN(CC3CC3)C2)N1Cc1ccc(F)cc1`?
DENV2 CPE rescue: 23*; SIRT5 inh: -2; ERp5 block: 24

What do the screens show for `C[C@@H]1CCCCO[C@@H](CN(C)C(=O)C2CCCCC2)[C@H](C)CN([C@@H](C)CO)C(=O)c2cc(NC(=O)C3CCCCC3)ccc2O1`?
DENV2 CPE rescue: -3; SIRT5 inh: -2; ERp5 block: 6

What do the screens show for `Cn1c2ccccc2c(=O)c2cc(C#Cc3ccsc3)ccc21`?
DENV2 CPE rescue: 66*; Rtt109 Vps75: -6; PDI turbidity: 15; ERp5 block: 0

How did O=C(c1ccccc1)N1CC[C@@H]2[C@@H](CO)Nc3ccc(C#Cc4cccc(F)c4)cc3[C@@H]21 do in these assays?
DENV2 CPE rescue: 23*

What do the screens show for `C[C@H](O)C#Cc1ccc([C@H]2[C@@H](CO)N3CCCCN(C(=O)c4ccc(F)cc4)C[C@H]23)cc1`?
DENV2 CPE rescue: 10; SIRT5 inh: -2; ERp5 block: -2

Results for Cc1ccc(S(=O)(=O)Nc2ccc3c(c2)C(=O)N([C@H](C)CO)C[C@@H](C)[C@H](CN(C)S(=O)(=O)c2ccc(F)cc2)OCCCC[C@H](C)O3)cc1 ?
DENV2 CPE rescue: -13; SIRT5 inh: 10; ERp5 block: 5

Results for CCCCCCCC[n+]1cccc(C(=O)N(CC)CC)c1 ?
DENV2 CPE rescue: 6; SIRT5 inh: -5; PDI turbidity: 3; ERp5 block: 0

Results for CNC(=O)C[C@@H]1CC[C@@H]2[C@@H](COc3ccc(NC(=O)Nc4cccc(F)c4)cc3C(=O)N2C)O1 ?
DENV2 CPE rescue: 1

What do the screens show for `CO[C@@H]1CN(C)C(=O)c2ccc(NC(C)=O)cc2OC[C@H](C)N(Cc2ccncc2)C[C@@H]1C`?
DENV2 CPE rescue: -7; SIRT5 inh: 3; ERp5 block: 0

How did C[C@@H]1CCCCO[C@@H](CN(C)S(=O)(=O)c2ccccc2)[C@H](C)CN([C@@H](C)CO)C(=O)c2cc(NC(=O)CCCN(C)C)ccc2O1 do in these assays?
DENV2 CPE rescue: 26*; SIRT5 inh: -4; ERp5 block: -2

What do the screens show for `Cc1cc(C(=O)N/N=C2/CC(C)CC(C)(C)C2)c(C)o1` (configuration not stated)?
DENV2 CPE rescue: -1; SIRT5 inh: 41*; Rtt109 Vps75: -5; PDI turbidity: -3; ERp5 block: 1

What do the screens show for `O=C(Nc1cccc(F)c1)N1[C@@H]2CNC[C@H]1C2c1ccc(-c2cccnc2)cc1` (some centres not stated)?
DENV2 CPE rescue: 11; SIRT5 inh: -2; ERp5 block: -3

How did OC(CN1CCN(c2cccc(Cl)c2)CC1)c1ccc(F)cc1 (configuration not stated) do in these assays?
DENV2 CPE rescue: 49*; SIRT5 inh: 1; Rtt109 Vps75: 10; PDI turbidity: 15; ERp5 block: 4

How did O=C(Nc1cccc(-c2nc3cccnc3s2)c1)c1cccnc1Cl do in these assays?
DENV2 CPE rescue: -6; SIRT5 inh: 0; Rtt109 Vps75: 60*; PDI turbidity: 0; ERp5 block: 6

Results for CC1=NCCN1CCNC(=O)Nc1cc(C)cc(C)c1 ?
DENV2 CPE rescue: -1; SIRT5 inh: 21*; Rtt109 Vps75: -5; PDI turbidity: -2; ERp5 block: 2

How did O=C(C[C@@H]1C[C@@H]2c3cc(NS(=O)(=O)c4ccc(F)cc4)ccc3O[C@@H]2[C@@H](CO)O1)NCCc1ccccc1 do in these assays?
DENV2 CPE rescue: -2; SIRT5 inh: 3; ERp5 block: -3

How did CNC[C@@H]1OCCCC[C@@H](C)Oc2ccc(NC(=O)c3ccncc3)cc2C(=O)N([C@H](C)CO)C[C@@H]1C do in these assays?
DENV2 CPE rescue: -4; SIRT5 inh: 2; ERp5 block: -1

How did COc1ccc(NC(=O)N[C@@H]2CC[C@H](CC(=O)NC3CCCCC3)O[C@@H]2CO)cc1 do in these assays?
DENV2 CPE rescue: 2; SIRT5 inh: 0; ERp5 block: 0

Results for O=S(=O)(Nc1ccc(-c2nnc(SCc3ccc(Cl)cc3)o2)cc1)c1ccccc1 ?
Rtt109 Vps75: 57*; PDI turbidity: 7

How did O=C(C[C@H]1C[C@H]2c3cc(NS(=O)(=O)c4ccc(F)cc4)ccc3O[C@H]2[C@@H](CO)O1)NCCc1ccccc1 do in these assays?
DENV2 CPE rescue: 59*; SIRT5 inh: 1; ERp5 block: 2

Results for COc1cc(=O)[nH]c(SC(C)C(=O)Nc2cccc3ccccc23)n1 (configuration not stated) ?
DENV2 CPE rescue: 6; SIRT5 inh: 75*; Rtt109 Vps75: -4; PDI turbidity: -3; ERp5 block: 5

How did N#C[C@@H]1[C@@H](c2ccc(-c3ccccc3)cc2)[C@H](CO)N1C(=O)Cc1ccccc1 do in these assays?
DENV2 CPE rescue: inconclusive; SIRT5 inh: 2; ERp5 block: 2

Results for C[C@@H]1CN([C@@H](C)CO)C(=O)Cc2cc(NS(=O)(=O)c3cn(C)cn3)ccc2O[C@H]1CN(C)Cc1ccc(C(=O)Nc2ccccc2N)cc1 ?
DENV2 CPE rescue: 107*; SIRT5 inh: 7; ERp5 block: 2

How did C[C@@H]1CN([C@@H](C)CO)C(=O)c2cc(NC(=O)CCCN(C)C)ccc2O[C@H]1CN(C)S(=O)(=O)c1cn(C)cn1 do in these assays?
DENV2 CPE rescue: 4; SIRT5 inh: 2; ERp5 block: 2

Results for Clc1ccc(C2=NCCn3nc4ccccc4c32)cc1 ?
DENV2 CPE rescue: inconclusive; SIRT5 inh: -2; Rtt109 Vps75: 1; PDI turbidity: -1; ERp5 block: 5

How did CCOc1ccccc1CNC(=O)CNC(=O)c1cccs1 do in these assays?
Rtt109 Vps75: 3; PDI turbidity: 8
